Source: the supplement of paper PMC6555819

What was measured:
Experiment in all cases: PBM binding z-score (relative to random genomic background probes); higher = stronger binding; sequences stand for … in GC…GCGATTGACAGCGTAGAATGAAGG
[1] = test system: FXR:RXRa (NR concentration 270 nM, RXRa partner concentration 90 nM)
Method in brief: (§1)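 Custom Agilent 4×180K protein-binding microarrays carried double-stranded probes. Their 34-nt variable regions held direct-repeat seeds, single-nucleotide variants, half-site ablations and random human genomic background sequences. Arrays were incubated 1 h with ligand-free nuclear receptor dimers in PBS pH 7.4, 2% milk, 0.02% Triton X-100, 1 mM DTT, 0.2 mg/mL BSA and 0.4 mg/ml salmon testes DNA. Antibodies against each partner (one per run) detected binding, and scanned fluorescence was regression-normalized. Binding z-scores use random background probes as reference.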

[2] = test system: LXRa:RXRa (NR concentration 270 nM, RXRa partner concentration 90 nM)
Method in brief: as §1

[3] = test system: LXRa homodimer (NR concentration 270 nM)
Method in brief: as §1

[4] = test system: LXRb:RXRa (NR concentration 270 nM, RXRa partner concentration 90 nM)
Method in brief: as §1

[5] = test system: LXRb homodimer (NR concentration 270 nM)
Method in brief: as §1

[6] = test system: PPARa:RXRa (NR concentration 270 nM, RXRa partner concentration 90 nM)
Method in brief: as §1

[7] = test system: PPARg:RXRa (NR concentration 180 nM, RXRa partner concentration 90 nM)
Method in brief: as §1

[8] = test system: PPARg:RXRa 270nM:90nM, anti-RXR (NR concentration 270 nM, RXRa partner concentration 90 nM)
Method in brief: as §1

[9] = test system: PPARg:RXRa 30nM:10nM, anti-RXR (NR concentration 30 nM, RXRa partner concentration 10 nM)
Method in brief: as §1

[10] = test system: PPARg:RXRa 90nM:30nM, anti-RXR (NR concentration 90 nM, RXRa partner concentration 30 nM)
Method in brief: as §1

[11] = test system: PPARg:RXRa DBDmut IVT, anti-RXR (DBD mutation: RXRa K156A/R161A, NR concentration 270 nM, RXRa partner concentration 90 nM)
Method in brief: as §1

[12] = test system: PPARg:RXRa IVT, anti-PPARg (NR concentration 270 nM, RXRa partner concentration 90 nM)
Method in brief: as §1

[13] = test system: PPARg DBDmut:RXRa IVT, anti-PPARg (DBD mutation: PPARg1 K132A/R137A, NR concentration 270 nM, RXRa partner concentration 90 nM)
Method in brief: as §1

[14] = test system: PPARg DBDmut IVT, anti-PPARg (DBD mutation: PPARg1 K132A/R137A, NR concentration 270 nM)
Method in brief: as §1

[15] = test system: PPARg homodimer (NR concentration 180 nM)
Method in brief: as §1

[16] = test system: PXR:RXRa (NR concentration 270 nM, RXRa partner concentration 90 nM)
Method in brief: as §1

[17] = test system: PXR homodimer (NR concentration 270 nM)
Method in brief: as §1

[18] = test system: RARa:RXR (NR concentration 270 nM, RXRa partner concentration 90 nM)
Method in brief: as §1

[19] = test system: RARa homodimer (NR concentration 270 nM)
Method in brief: as §1

[20] = test system: RARb:RXRa (NR concentration 270 nM, RXRa partner concentration 90 nM)
Method in brief: as §1

Sequence | PBM binding z-score [1] | PBM binding z-score [2] | PBM binding z-score [3] | PBM binding z-score [4] | PBM binding z-score [5] | PBM binding z-score [6] | PBM binding z-score [7] | PBM binding z-score [8] | PBM binding z-score [9] | PBM binding z-score [10] | PBM binding z-score [11] | PBM binding z-score [12] | PBM binding z-score [13] | PBM binding z-score [14] | PBM binding z-score [15] | PBM binding z-score [16] | PBM binding z-score [17] | PBM binding z-score [18] | PBM binding z-score [19] | PBM binding z-score [20]
ACTATTAGTTGACTTAGGGTAACCGATACGACGC | 0.985 | 1.09 | 1.21 | 0.679 | 0.748 | 0.468 | 0.907 | 0.758 | 0.442 | 0.705 | 0.838 | 0.626 | 1.67 | 1.36 | 0.663 | 0.483 | 0.517 | 0.73 | 0.861 | 0.582
CCTAGCAGGCCAGGGTTACTCAAGCATTTCGCTT | -0.32 | 0.0268 | -0.897 | 0.041 | -1.32 | 0.412 | -0.105 | 0.539 | -0.759 | -0.212 | 0.153 | -0.137 | -1.74 | -1.06 | -0.6 | -0.139 | -0.48 | 0.193 | -0.665 | 0.303
AGTCAAAGTTCACTAGGTAGCGTAAGATTCAGCT | 5.23 | 5.4 | 3.04 | 2.9 | 0.743 | 4.13 | 6.27 | 6.17 | 2.76 | 5.22 | 1.37 | 3.4 | 0.246 | 0.621 | 2.62 | 4.12 | 2.83 | 3.01 | 1.33 | 4.68
CCTTACGGGTCACTAGGTTATAGCACGACGAGCG | 4.41 | 3.03 | 0.136 | 2.64 | -0.31 | 5.02 | 6.65 | 5.97 | 3.03 | 4.94 | 4.54 | 5.69 | 1.5 | 0.896 | 2.59 | 2.84 | -0.213 | 3.7 | 0.907 | 3.7
ATCTCTAGGTAAGACTCATTTCAGTGAAGAACGC | 0.503 | 0.373 | 0.526 | 0.488 | 0.888 | -0.0236 | 0.0953 | 0.265 | 0.363 | 0.295 | 2.23 | 1.3 | 0.559 | 1.36 | 1.13 | -0.0936 | 0.605 | 0.211 | 1.77 | 0.27
CGAACTAGGTCAAGGATAGTGAATCTCCGCACGC | 3.06 | 1.9 | 0.0332 | 1.36 | -0.0688 | 4.56 | 7.74 | 6.47 | 4.24 | 6.39 | 8.31 | 8.31 | 3.8 | 1.33 | 2.41 | 0.863 | -0.425 | 1.96 | 0.921 | 3.73
CCTCGGAGGACAGAAGGTCTGAGCTGTCCGCTTT | -0.434 | -0.47 | -0.775 | -1.15 | -1.31 | -0.68 | -0.853 | -0.655 | -1.15 | -1.14 | 0.154 | -0.94 | -1.16 | -2.11 | -0.0745 | -0.674 | -0.886 | -0.544 | -0.761 | 0.519
TCTGCTAGGTCCACGATGGTCAGCTAATCTGCTA | -0.34 | -0.399 | -0.522 | -0.79 | -0.988 | -0.24 | -0.332 | 0.324 | 1.16 | 0.768 | 0.568 | -0.114 | -0.95 | -0.628 | -0.907 | -0.483 | -1.23 | -0.477 | -1.27 | 0.204
CCGACTGGGGCATGGTTACCATAACGCACAGCCA | -0.978 | -0.621 | -0.461 | -0.438 | -1.07 | 0.0592 | 1.31 | 1.11 | -0.195 | 0.273 | 2.18 | 2.5 | -0.776 | -0.933 | -0.129 | -0.696 | -0.585 | -0.433 | -0.847 | 0.396
TGAATGAGGTTATAAGATTAGGGAACGTTGCAAA | 1.34 | 1.39 | 0.076 | 1.21 | -0.0904 | 2.29 | 1.15 | 1.55 | 1.09 | 1.51 | 1.08 | 1.82 | 0.868 | 0.168 | 0.438 | 0.788 | 0.176 | 1.31 | 0.154 | 1.15
CCTAGCAGGCCTGGGTCACTCAAGCATTTCGCTT | 0.369 | 0.545 | -0.474 | 0.861 | -0.369 | 1.34 | -0.336 | 0.314 | -0.828 | -0.485 | 0.171 | 0.217 | -1.39 | -1.28 | 0.279 | 0.53 | -0.661 | 1.16 | 0.152 | 1.43
ATAATGAGGTTAAGATCAGGGAAACAGAATACAT | 2.39 | 2.59 | 0.379 | 2.15 | 0.727 | 3.79 | 3.01 | 2.48 | 1.48 | 2.19 | 3.08 | 3.32 | 1.83 | 1.92 | 1.15 | 1.31 | 0.654 | 2.22 | 0.709 | 2.22
TCGTGTAGGTTAGGGGCATTCAGAATGGCGTCGA | 1.04 | 0.994 | 0.245 | 1.63 | 0.909 | 1.6 | 0.371 | 1.78 | 2.01 | 2.06 | 1.79 | 1.06 | 0.425 | 0.917 | 1.52 | 0.802 | 0.406 | 1.03 | 0.812 | 1.47
TCATATAGGTAATACAGGTGAAAGTAGGCATCTA | 0.885 | 1.45 | 0.55 | 1.22 | 0.295 | 2.15 | 2.26 | 2.62 | 3.8 | 3.24 | 3.97 | 3.61 | 1.94 | 1.73 | 1.39 | 0.952 | 0.772 | 1.07 | 1.69 | 0.613
